± gives the standard deviation of the averaged measurements.
System: BJ5TA
Experiment: nucleolar normality score relative to DMSO (fraction of DMSO control); RPE1 is a non-cancer human cell line; higher = more normal nucleoli (less nucleolar stress)
Protocol: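 Selected screen hits were validated in hTERT lines (BJ5TA, CHON-002, RPE1) and cancer lines (DLD1, HCT116). Cells were immunostained for nucleolin and UBF and the nucleolar normality score was measured per field of view, with 4 fields per drug. Scores are normalized to each cell line's own DMSO control. Dose and time are not stated for this panel.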

Structure (SMILES)	nucleolar normality score
CC[C@@]1(O)C(=O)OCc2c1cc1n(c2=O)Cc2cc3ccccc3nc2-1 [Camptothecin]	0.473 ± 0.03

From the supplement of paper PMC10723795
